In ChEMBL document CHEMBL4513216, “Probing the Open Global Health Chemical Diversity Library for Multistage-Active Starting Points for Next-Generation Antimalarials” (ACS Infect Dis, 2020):
About 2,700 (4%) of roughly 68,000 compounds showed an effect of 50% or more. What follows is part of a selection rich in strong results, with near analogues and random picks from the rest.

The compounds below were run on Plasmodium berghei (assay: Screen against P. berghei liver stage (PbLuc), transformed with Luciferase, at 2uM). Conditions: tested at 2 uM.
Assay type: functional, HepG2
`Cc1nc(NCC23CCCN2CCC3)cc(C2CCCNC2)n1` (centres undefined) showed an INHIBITION of 35.46%.
Compound `COC(=O)c1cccc2nc([C@H]3CCN(CC(C)C)C3)oc12` has an INHIBITION of 53.46%.
With `CO[C@H]1CN(C(=O)c2cn3cc(C)ccc3n2)CC[C@@]12CCCO2` the INHIBITION was 80.88%.
In the case of `Cc1cc(C)n(C2CN(CC(O)c3ccc(C(F)(F)F)cc3)C2)n1` (centres undefined), the INHIBITION is reported as 56.02%.
For `CN(Cc1ccco1)C[C@H]1OC[C@@H]2CCN(Cc3cccs3)C[C@@H]21`, the INHIBITION was -2.83%.
For `CCn1cc(NC(=O)CN2CCC(Oc3ccccc3C)CC2)c(C)n1`, the INHIBITION was 45.49%.
In the case of `CCN1CCN(C)C(=O)C12CCN(Cc1cccc(C)c1)CC2`, the INHIBITION is reported as 60.6%.
Work on `COC(=O)Cn1ccc(NS(=O)(=O)c2ccc3c(c2)CCC3)n1` yielded an INHIBITION of 53.98%.
Compound `CN(C)c1cc(CNC(=O)c2cnccn2)ccn1` has an INHIBITION of -14.75%.
With `Cc1cnn(CC2CN(Cc3nccn3CC(F)(F)F)CCO2)c1` (centres undefined) the INHIBITION was 36.64%.
Compound `COc1ccc(C(=O)N2CCC(Nc3cccnn3)CC2)c(F)c1` has an INHIBITION of -33.22%.
`CC(C)CN1CC[C@@H]2[C@H](CC1)N(C(=O)c1ccccc1)CCS2(=O)=O` showed an INHIBITION of -1.31%.
Compound `Cc1nn(C)c(N2CCOCC2)c1CNCc1ccc(CO)c(F)c1` has an INHIBITION of 63.05%.
For `COc1ccc(CS(=O)(=O)CC(=O)NCc2ccccc2F)cc1F`, the INHIBITION was 6.13%.
In the case of `CCN(Cc1ccoc1)C(=O)NC1CCN(C(=O)OC(C)(C)C)C1` (centres undefined), the INHIBITION is reported as 7.93%.
`O=S(=O)(CCNC1CCc2ncnn2C1)c1ccccc1` (centres undefined) was tested, and the INHIBITION was 11.18%.
Work on `CC(C)N(C)Cc1cnc2n1CCN(S(=O)(=O)c1ccccc1)C2` yielded an INHIBITION of 29.3%.
With `CCn1c(CN(C)C)nnc1C1CCN(Cc2ccncc2)CC1` the INHIBITION was 11.74%.
Work on `Cc1nc(C)n(CC2CCCN2CC(=O)NC2CCOCC2)n1` (centres undefined) yielded an INHIBITION of 32.76%.
For `COc1ccc(S(=O)(=O)NCCCc2ccc(N(C)C)cc2)cc1F`, the INHIBITION was 25.53%.
`O=C(NCc1ccccc1)C1CN(c2ccccn2)CCO1` (centres undefined) showed an INHIBITION of 82.2%.
Work on `Cc1ccc(CN2CCN(C(=O)c3ccc(Br)o3)CC2)cc1` yielded an INHIBITION of 45.77%.
For `CC(C)N1CCc2c(CN(C)Cc3ccco3)cncc2C1`, the INHIBITION was 16.48%.
For `O=C(CN1CCCC(O)C1)NC(=O)NCc1cccs1` (centres undefined), the INHIBITION was -4.29%.
For `Cc1ccc(OCCN(C)Cc2nc3c(cnn3C)c(=O)[nH]2)cc1`, the INHIBITION was 78.42%.
`Cc1ccccc1CN(C)C(=O)CN1CCOC(Cn2cncn2)C1` (centres undefined) gave an INHIBITION of 2.07%.
For `Cc1cc(C)nc(N2CCC(c3ccnc(N(C)C)n3)CC2)n1`, the INHIBITION was -42.91%.
For `CNC(=O)c1cc2c(nc1NCC1CC1)CCN(CC1CC1)CC2`, the INHIBITION was 11.18%.
With `O=C(Nc1ccc(F)cc1)C(c1ccccc1)N1CCOCC1` (centres undefined) the INHIBITION was 71.1%.
In the case of `CN(Cc1cc(C2CC2)on1)C(=O)CN1C(=O)OC(C)(C)C1=O`, the INHIBITION is reported as 37.41%.
`CSc1ccc(NC(=O)COCc2ccccc2)nc1` showed an INHIBITION of 12.43%.
`COCCN1CCO[C@@H]2CN(C(=O)Cc3ccc(F)cc3)CC[C@@H]2C1` was tested, and the INHIBITION was 3.72%.
For `CC1(CO)COC(Cc2ccc(Cl)cc2)=N1` (centres undefined), the INHIBITION was -6.98%.
`CCn1cnnc1CNC(=O)N1CCC(CN2CCCCCC2)CC1` showed an INHIBITION of 27.47%.
Compound `Cc1noc(C)c1CN1CCn2cc(CNc3ccccn3)nc2C1` has an INHIBITION of 6.07%.
With `O=C1NC2(CCN(Cc3cccs3)CC2)CC1c1ccncc1` (centres undefined) the INHIBITION was -13.79%.
Work on `Cc1cccc(OCCCNC(=O)NC(C)c2nncn2C)c1` (centres undefined) yielded an INHIBITION of -7.01%.
Work on `CCN(C)C[C@@H]1CN(Cc2cccc(Cl)c2)C[C@@H]1CO` yielded an INHIBITION of 38.97%.
Compound `Cc1cncc(C2CCCN(C(=O)c3cnco3)C2)n1` (centres undefined) has an INHIBITION of -10.44%.
`Cc1cnc(CCNc2cccc(CC3CCCNC3)n2)s1` (centres undefined) showed an INHIBITION of 23.7%.
`Cc1ccc(CN2C[C@H]3CN(C(=O)c4ccno4)CCN3C2=O)cc1` gave an INHIBITION of 2.66%.
Work on `CN(C)c1nc2c(c(N(C)C)n1)CCN(C(=O)CN1C[C@H]3CC[C@@H]1C3)C2` yielded an INHIBITION of -34.98%.
In the case of `O=C(O)c1cnc(N2CCC(c3nccn3CC3CC3)CC2)c(Cl)c1`, the INHIBITION is reported as 60.39%.
`Cc1cnn(C2CCCN(C(=O)c3ccn(C)c(=O)c3)C2)c1` (centres undefined) was tested, and the INHIBITION was 16.51%.
For `CN(C)Cc1nnc2n1CCN(Cc1ccccn1)CC2`, the INHIBITION was -16.67%.
`c1ccc(-c2ncc(CNC3CCc4ncnn4C3)cn2)cc1` (centres undefined) showed an INHIBITION of 15.31%.
For `c1ccc(CN2CCCC(CNc3ncnc4c3CCNCC4)C2)cc1` (centres undefined), the INHIBITION was 29.87%.
`CC(NCC1CCN(CCO)CC1)c1cccc(Cl)c1` (centres undefined) gave an INHIBITION of 34.46%.
`Cc1cnn(CC2CCCCN2CC(=O)Nc2nncs2)c1` (centres undefined) was tested, and the INHIBITION was 23.65%.
`Cc1ccc(C(C(=O)N(C)CCc2cn[nH]c2)N(C)C)cc1` (centres undefined) showed an INHIBITION of 69.67%.
`COc1ccc2[nH]c(=O)c(CN(C)CCN3CCCC3)cc2c1` was tested, and the INHIBITION was 56.16%.
In the case of `Cc1ccc(C(=O)N2CCn3c(COCC4CC4)cnc3C2C)nc1` (centres undefined), the INHIBITION is reported as -4.95%.
In the case of `Cc1nn(C)c(Cl)c1C1CCCN1C(=O)c1cnc[nH]1` (centres undefined), the INHIBITION is reported as 8.37%.
Work on `COc1ccc(CN2CCO[C@H]3[C@H](Oc4ccccn4)CC[C@@H]32)cc1` yielded an INHIBITION of -0.68%.
`O=C(O)CSc1nnc(-c2cn[nH]c2)n1-c1ccccc1C(F)(F)F` showed an INHIBITION of 71.98%.
`CN(C)C(=O)CN1CCC2(CCN(C(=O)N3CCCC3)CC2)C1=O` showed an INHIBITION of -4.75%.
Work on `Cn1cc(NS(=O)(=O)c2ccc(C(F)(F)F)cc2)ccc1=O` yielded an INHIBITION of 21.83%.
For `CS(=O)(=O)c1cccc(C(N)c2ccc(F)cc2)c1` (centres undefined), the INHIBITION was -19.35%.
`CC(C)N1CCOC(CC(=O)N2CCCN(Cc3ccncc3)CC2)C1` (centres undefined) was tested, and the INHIBITION was 18.22%.
Compound `O=C(CS(=O)(=O)Cc1cc(Cl)c2c(c1)OCCCO2)NCC1CC1` has an INHIBITION of 2.77%.
`Cc1cccc(Nc2cccc(C3CCCN(Cc4ncc[nH]4)C3)n2)n1` (centres undefined) gave an INHIBITION of 7.02%.
`CCC[C@@H]1CN(Cc2cc(OC)c3c(c2)OCO3)C[C@H]1C(=O)O` showed an INHIBITION of 57.75%.
`Cc1noc(C)c1CNC(=O)C(C)Oc1ccccc1F` (centres undefined) gave an INHIBITION of -23.17%.
With `CC1CCN(C(=O)c2cc(NC(=O)c3ccccc3)n(C)n2)CC1` the INHIBITION was -57.06%.
Compound `CC(=O)Nn1ccc2c(nnc3c(-c4ccc(F)cc4)cnn32)c1=O` has an INHIBITION of -27.89%.
Compound `CCn1c(Cn2cncn2)nnc1C1CCN(C2CCOCC2)CC1` has an INHIBITION of 50.32%.
`CC(C)N1CCOC(Cc2nn3c(Cc4ccccc4)nnc3s2)C1` (centres undefined) gave an INHIBITION of 20.29%.
Work on `Cc1cc(N2CCC(O)(CN(C)C(=O)CCN)CC2)c2cnccc2n1` yielded an INHIBITION of 57.47%.
For `Cc1ccccc1CNC(=O)Cn1nc(-c2ccc(F)cc2)oc1=O`, the INHIBITION was -25.13%.
`Cc1nc(C)n(Cc2cccc(NC(=O)N(C)CCC(C)O)c2)n1` (centres undefined) showed an INHIBITION of -3.2%.
For `O=C(CCc1ccsc1)N1CCC(n2cc(CO)nn2)CC1`, the INHIBITION was -25.13%.
For `CC(C)(C)NC(=O)CN1CCCC(c2ccc(C(=O)O)cc2)C1` (centres undefined), the INHIBITION was 31.27%.
With `COCc1cccc(S(=O)(=O)Nc2ncc(C)s2)c1` the INHIBITION was -2.19%.
`Cc1nc2c(c(NC(C)C)n1)CCN(C1CCOCC1)CC2` gave an INHIBITION of 53.44%.
With `COCCN1C(=O)c2ccc(C(=O)NCCc3c[nH]cn3)cc2C1=O` the INHIBITION was 34.59%.
With `CCn1cnnc1CNC(=O)N1CCCC1` the INHIBITION was 33.82%.
`O=C(c1cc(C2CC2)on1)N1CCC(Oc2ncccc2Cl)CC1` gave an INHIBITION of -22.8%.
Work on `CC(C)n1ccnc1CN1CCOC(CCc2ccccc2)C1` (centres undefined) yielded an INHIBITION of 50.32%.
With `OCCOCCN1CCCC1c1cccc(Cl)c1` (centres undefined) the INHIBITION was -17.64%.
With `CCc1nnc(CN(C)C2CCCN(Cc3noc(C4CC4)n3)C2)o1` (centres undefined) the INHIBITION was -7.13%.
With `Cc1ccc(N2CCCC(NCc3cccc4c3OCO4)C2)nn1` (centres undefined) the INHIBITION was 56.02%.
Compound `c1ccc(C[C@H]2CN(C3CCOCC3)CC[C@H]2OCC2CC2)cc1` has an INHIBITION of -22.32%.
`Cc1nnc(N2CCC(CN(C)C(C)C)CC2)c(C#N)c1C` showed an INHIBITION of 2.1%.
With `CCc1cc(NC(=O)C2CCCN(C(=O)NCC(C)C)C2)[nH]n1` (centres undefined) the INHIBITION was 6.62%.
`Cn1cnnc1S(=O)(=O)C1CCN(S(=O)(=O)c2ccccc2F)CC1` gave an INHIBITION of -8.91%.
In the case of `Cc1cnn(CC2CCCN2Cc2coc(-c3ccc(F)cc3)n2)c1` (centres undefined), the INHIBITION is reported as 7.8%.
Compound `Cc1nc(C)n(C2CCCN(C(=O)c3cncnc3C)C2)n1` (centres undefined) has an INHIBITION of 62.82%.
For `CCN(CC)C(=O)C1CCCN(CC(=O)Nc2c(C)nn(CC)c2C)C1` (centres undefined), the INHIBITION was 23.58%.
For `Cc1occc1C(=O)N1CCC2(CCN(Cc3ccccn3)C2=O)C1` (centres undefined), the INHIBITION was 49.25%.
With `O=C(CN1CCc2cncnc2C1)NCCOc1cccc(Cl)c1` the INHIBITION was 29.54%.
`N#CCCN(c1ccc(F)cc1)S(=O)(=O)CC1CCCCO1` (centres undefined) gave an INHIBITION of -7.39%.
`CN(CCc1nccs1)C(=O)CC1(O)CCCCC1` gave an INHIBITION of 25.78%.
`CC(C(=O)Nc1ccc2ccccc2c1)N1CCC(n2ccnc2)CC1` (centres undefined) was tested, and the INHIBITION was -17.84%.
For `CCC(NC(=O)c1ccc2[nH]ccc2c1)C(=O)N1CCOCC1` (centres undefined), the INHIBITION was 5.98%.
Compound `Cc1n[nH]c2ncc(CNC3CCCN(c4ncccn4)C3)cc12` (centres undefined) has an INHIBITION of 42.17%.
Compound `Cc1nnc(CN2CCC(Oc3ccc(F)cc3)CC2)o1` has an INHIBITION of -4.89%.
With `O=C(c1cnc(-c2cccs2)s1)N1CCCC(n2ccnc2)C1` (centres undefined) the INHIBITION was 64.16%.
`c1ccc(COCC2CN(Cc3ccsc3)Cc3nccn3C2)nc1` (centres undefined) gave an INHIBITION of 59.88%.
In the case of `CCOc1nnc(CN2CCN(CCOC)C(CC)C2)s1` (centres undefined), the INHIBITION is reported as -8.54%.
Work on `c1ccc(C(c2ccccc2)N2CCN(CCn3cncn3)CC2)cc1` yielded an INHIBITION of 35.54%.
Compound `CN(CC(=O)N1CC(C)(C)[C@@](C)(O)C1)Cc1ccncc1` has an INHIBITION of 32.07%.
With `Cc1nn(C)c(N2CCOCC2)c1CNCC1CCS(=O)(=O)C1` (centres undefined) the INHIBITION was 5.17%.
Compound `CCN(C(=O)CN1CCC(c2n[nH]c(C3CC3)n2)CC1)C1CC1` has an INHIBITION of 38.67%.
With `CN(CCCOc1ccccc1)Cc1nccn1C` the INHIBITION was -27.01%.
